# Screens from PubChem.
# FLuc modulator = counter-screen for miR-21 project: firefly luciferase inhibitors or activators | Potency, µM (series often up to 57.5 µM), for inactives: top-dose activity change, negative = inhibition, hits mostly inhibitors | 6.9% of 360,000 active | P08659 | purified FLuc, Km substrates, luminescence inhibition | AID 588342;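 note: plate controls were vehicle for no effect and reference inhibitor for full effect; nearly all actives have a fitted effect of over 55% in size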
# Target sequence (P08659 whole entry, looked up): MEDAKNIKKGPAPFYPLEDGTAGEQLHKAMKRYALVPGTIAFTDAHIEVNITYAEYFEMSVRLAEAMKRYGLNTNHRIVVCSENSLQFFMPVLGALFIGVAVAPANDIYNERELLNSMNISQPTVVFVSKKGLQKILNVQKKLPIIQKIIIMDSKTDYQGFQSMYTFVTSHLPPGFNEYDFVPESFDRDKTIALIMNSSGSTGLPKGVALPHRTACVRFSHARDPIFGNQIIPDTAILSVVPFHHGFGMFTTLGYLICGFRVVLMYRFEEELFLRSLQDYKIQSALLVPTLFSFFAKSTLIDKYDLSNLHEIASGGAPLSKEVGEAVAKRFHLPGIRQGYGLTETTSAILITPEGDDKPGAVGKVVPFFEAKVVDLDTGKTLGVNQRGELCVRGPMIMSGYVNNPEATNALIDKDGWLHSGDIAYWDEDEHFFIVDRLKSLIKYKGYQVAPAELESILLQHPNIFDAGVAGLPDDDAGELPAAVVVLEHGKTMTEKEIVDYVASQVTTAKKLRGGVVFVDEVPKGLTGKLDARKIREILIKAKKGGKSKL
#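 Biochemical qHTS of compounds, final roughly 60 µM downward over six points, against 10 nM purified firefly luciferase using Km concentrations of substrates (10 uM D-luciferin, 10 uM ATP) in Tris acetate pH 7.5 buffer; luminescence output.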
# NPC1 prom act = NPC1 promoter activation; Huh7 NPC1 promoter luciferase reporter, 24 h; 2.4% of 320,000 active; Potency, µM (top dose mostly 9.22 µM), without a hit: at the top dose activation, usual class: activators; note: % of control where 0% means no effect; nearly all actives have a fitted effect of over 60% in size
#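 NPC1 promoter–luciferase Huh7 cells; 24 h compound; luminescence.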
# SMN2 splice enh = SMN2 splice variant enhancement | HEK293 SMN2-luciferase splicing reporter, luminescence, 30-36 h | Potency, µM (highest dose often 46.1 µM), for the others: at the top dose activity change, positive = activation, usual class: activators | 2.8% of 210,000 active | AID 1458; note: % of control where 0% means no effect; nearly all actives have a fitted effect of over 55% in size
#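 HEK293 cells carry an SMN2 minigene-luciferase reporter in which exon 7 inclusion puts luciferase in frame. Cells were seeded at 2000 cells/well, attached for 10-12 hours, then exposed to compounds for 30-36 hours at 37C before ONE-Glo luminescence.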
# ELG1 genotoxic = induces genotoxicity in HEK293T cells with luciferase-tagged ELG1; HEK293T ELG1-luciferase reporter, luminescence, 16 h; 1.3% of 330,000 active; Potency, µM (top dose mostly 46 µM), without a hit: at the top dose activity change, positive = activation, actives largely listed as activators; note: % of control where 0% means no effect; nearly all actives have a fitted effect of over 60% in size
#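 Genotoxic stress is detected as increased luminescence from luciferase-tagged ELG1 in HEK293T cells, measured with ONE-Glo after a 16 hr treatment at 37 °C.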
# Rab9 promoter act = activates the Rab9 promoter. Huh7 Rab9 promoter-luciferase reporter, luminescence, 24 h. Potency, µM (doses to about 9.22 µM), inactives show top-dose activation, negative = inhibition, usual class: activators. 2.8% of 320,000 active. AID 485297; note: % of control where 0% means no effect; nearly all actives have a fitted effect of over 60% in size
#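 Quantitative HTS format; Huh7 Rab9-luciferase reporter cells (1500/well) receive compound 2 h post-plating, incubate 24 h at 37 °C, then get luciferase reagent for 10 min before luminescence reading.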
# Luc counter = counter-screen: inhibitors of Kinase-Glo firefly luciferase. Kinase-Glo luciferase, ATP luminescence, 8 min. Potency, µM (highest dose often 38.3 µM), inactives show at the highest dose activity change, negative = inhibition, hits mostly inhibitors. 0.28% of 200,000 active. AID 1379; note: % is set by controls: 0 for no effect and ±100 for the full control effect; nearly all actives have a fitted effect of over 60% in size
#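 Substrate mix (final 50 mM imidazole pH 7.2, 50 mM KCl, 7 mM MgCl2, 10 uM ATP, 0.01% Tween 20, 0.05% BSA) plus pin-tool compound, then Kinase-Glo detection mix; 8 min ambient, luminescence read.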
# An asterisk follows results filed as active; ? = inconclusive; / = not tested or not shown; [ ] = dose if it differs, or a comment. The list is not random: actives were taken first. Their share in the collection is about 7.5%. Calls come from the whole dose curve; as a rule, active = well fitted curve in the direction sought with a large enough effect; inconclusive = small, poorly fitted or top-dose-only effect, or another doubt; inactive = no such curve, though single readings can be large; an effect the other way counts as inactive or inconclusive. Potency is the fitted concentration of half-maximal effect.
SMILES,FLuc modulator,NPC1 prom act,SMN2 splice enh,ELG1 genotoxic,Rab9 promoter act,Luc counter
O=C(Nc1nncs1)C1COc2ccccc2O1 (centres undefined),?,19%,?,15%,3%,-5%
COc1cccc2[nH]c3ccccc3c(=O)c12,17µM*,3%,/,0%,6%,/
CC[C@H](C)Cc1cn([C@@H](CCCCNC(=O)OC(C)(C)C)C(=O)NCCCCCCCCCCC(=O)N2CCN(C(=O)OC(C)(C)C)CC2)nn1,-1%,-10%,/,-11%,-10%,/
COc1ccc(OC)c(S(=O)(=O)NCc2cc(-c3ccccc3)no2)c1,-5%,0%,/,0%,1%,/
Cc1nn2c(N)c(C#N)cnc2c1-c1ccccc1,?,2%,7%,?,8%,-1%
CC1(C)CC(=O)c2c(O)cc(OCC(=O)N3CCN(c4ccc(F)cc4)CC3)cc2O1,21µM*,-3%,/,-13%,4%,/
Oc1ccc(Br)cc1/C=N/N1CCCCC1,9.5µM*,?,17%[1.84 µM],?,4.5µM*,?
Nc1cc(S(=O)(=O)N2CCOCC2)ccc1N1CCCCC1,/,/,/,1%,/,/
OCC1CCCN(C(=S)Nc2ccc(Nc3ccccc3)cc2)C1 (centres undefined),9.5µM*,?,?,?,2µM*,-1%
Nc1ccc(-c2nnc(-c3ccc(N)cc3)o2)cc1,3.4µM*,3.5µM*,/,16µM*,3.5µM*,/
COc1ccc(OCCCSc2ncccn2)cc1,13µM*,?,25µM*,10µM*,?,-1%
CCOC(=O)c1ccc(Nc2ncnc3c2cnn3C)cc1,-14%,2%,/,11%,3%,/
CC1(C)CC(=O)c2sc(NC(=O)C3COc4ccccc4O3)nc2C1 (centres undefined),?,25%,13µM*,21µM*,?,4%
Cc1ccc(C2(C)NC(=O)N(CC(=O)N3CCN(C(=O)c4cccs4)CC3)C2=O)cc1 (centres undefined),-6%,0%,/,1%,-1%,/
Cc1nc2c(sc3nc4c(cc32)COC(C)(C)C4)c(=O)n1Cc1ccccc1,24µM*,26%,-36%,?,?,-2%
O=S(=O)(/N=C(/Nc1ccc(F)cc1F)c1ccccc1)c1ccccc1,-9%,2%,4%[1.84 µM],2%,1%,-2%
Cc1ccc2oc(-c3cccc(NC(=O)c4ccc(Br)o4)c3C)nc2c1,7.6µM*,10%,-19%,25%,-3%,-2%
CCCCn1c(SCc2ccccc2C#N)nc2c(sc3ccccc32)c1=O,-7%,/,/,/,/,/
O=C(COc1ccc(Cl)cc1Br)Nc1cccc(S(=O)(=O)N2CCCC2)c1,2.7µM*,9%,/,-6%,-1%,/
COc1ccc(C2=CC(c3sccc3C)n3nnnc3N2)cc1 (centres undefined),-10%,2.8µM*,20%,?,2.8µM*,1%
Cc1ccc(/C=C/C(=O)Nc2nccs2)o1,8.5µM*,2.8µM*,11µM*,?,1.8µM*,-4%
CCc1c(O)nc(SCC(=O)Nc2nc3ccccc3s2)n(-c2ccccc2)c1=O,-7%,-1%,/,0%,-2%,/
Nc1ncnc2c1ncn2[C@H]1O[C@@H](C(=O)O)[C@@H](O)[C@H]1O,/,/,0%[9.22 µM],/,/,-3%[7.66 µM]
Cc1ccccc1C(=O)n1nc(-c2ccco2)nc1NCc1ccc(Cl)cc1,-1%,/,14%,/,/,/
CC(C)CC[n+]1ccccc1/C=C/c1ccc(N(C)C)cc1,3%,-40%,/,-11%,-41%,/
COc1ccccc1OCc1cc(C(=O)N(C)CCC2CCCCO2)no1 (centres undefined),12µM*,2.5µM*,/,10µM*,1.6µM*,/
COc1ccc(-c2oc3ccc(-c4cc(OC)c(OC)c(OC)c4)cc3c2-c2ccc(OC)nc2)cc1,6%,-7%,/,-6%,-3%,/
CSc1cccc(NC(=O)c2sc3nc4n(c(=O)c3c2C)CCC4)c1,27µM*,3.5µM*,/,?,?,/
C=CCNc1nc(-c2ccc(OC)cc2OC)cs1,12µM*,2.8µM*,?,?,3.2µM*,0%
